Results on 25 compounds are retold here after paper PMC5540273 (PLoS ONE, 2017).

pKd: −log10 of the molar value. A value given as a limit tells only on which side of the number the result lay.
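Further: kd values determined as follow-up on hits from a single-replicate KINOMEscan panel screen.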

One may read the pKd as the Kd on a negative log10 scale, so that one unit is a factor of ten. Turning to `Fc1ccc(-c2ncn(CCCNCc3ccccc3)c2-c2ccncc2)cc1`, the pKd in the test on CSNK1A1 was 6.68; in the test on CSNK1D, 7.33; in the test with CSNK1E, 6.89.

In the test with CSF1R, `COc1cc2c(Nc3cccc(NC(=O)c4ccccc4)c3)ncnc2cc1OCCCN1CCOCC1` [GSK223810] had a negative-log Kd (pKd) of 6.38. The compound `Cc1ccc(C)c(NC(=O)NCCNc2ccnc(Nc3ccc(F)cc3)n2)c1` [GSK1379878] gave a pKd in the test with CSK below 5.00. Take `COC(=O)c1c(-c2ccccc2)c2cc(Cl)ccc2c(=O)n1Cc1ccc(S(C)(=O)=O)cc1`: the negative-log Kd (pKd) in the test with CSNK1G1 was below 5.00. Turning to `Cc1ccc(NC(=O)c2cccc(C#N)c2)cc1-c1ccc(C(=O)Nc2ccncc2)cc1` [GSK1398463], the negative logarithm of the Kd (pKd) with CSF1R is 6.11.

`Cn1ccc2ncnc(Oc3ccc(NC(=O)Nc4cccnc4)c(Cl)c3)c21` had a negative logarithm of the Kd (pKd) in the test on CSF1R of 6.54. Regarding `CN1CCC(n2cnc(-c3ccc(F)cc3)c2-c2ccnc(NC3CCNCC3)n2)CC1` [SB-229482], the pKd is 6.80 in the test on CSNK1A1, 7.05 in the test with CSNK1D and 6.68 in the test with CSNK1E.

For `CN1c2ccc(-c3ccc(C(=O)NCCO)cc3)cc2-c2[nH]ncc2S1(=O)=O`, the pKd in the test on CLK2 was 6.15. `COc1ccc(NC(=O)Nc2ccc(C)c(-c3ccc(C(=O)Nc4ccncc4)cc3)c2)cc1` [GSK1398475] gave a pKd in the test on CSF1R of 5.74. On to `Nc1nc(-c2ccc3c(N)n[nH]c3c2)cc(N2CCC[C@@H](C(=O)Nc3ccccc3)C2)n1.O=C(O)C(F)(F)F.O=C(O)C(F)(F)F` [GSK2288359], for which the negative-log Kd (pKd) with CSNK1G2 was below 5.00. The compound `Nc1nc(-c2cccnc2)c(-c2ccnc3ccccc23)s1` [GW684083] had a negative-log Kd (pKd) in the test with CLK3 below 5.00. As for `O=C(NCCCN1CCCC1=O)c1cnc(NCc2cc(Cl)ccc2Cl)nc1NC1CCNCC1`, the figures for the pKd with CSF1R and in the test on CSNK1E were below 5.00 and 6.64, respectively. For the compound `COc1ccc(NC(=O)c2ccc(-c3cc(-c4nnc(C)o4)ccc3C)cc2)cc1` [GW595885], the negative logarithm of the Kd (pKd) in the test on CLK3 is below 5.00. With `CC(C)N1CCC(n2cnc(-c3ccc(F)cc3)c2-c2ccnc(N)n2)CC1` [SB-223132], the pKd in the test on CSNK1A1 is 7.23; in the test on CSNK1D, 7.41; with CSNK1E, 6.64. For `CNc1nccc(-c2c(-c3ccc(F)cc3)ncn2C2CCN(C)CC2)n1` [SB-222903], in that order: 7.62, 8.24 and 7.77.

As to `COc1ccc(Nc2nccc(N3CCC(NC(=O)Nc4ccc5c(c4)OCO5)C3)n2)cc1` (centres unmarked) [GSK1379745], the negative-log Kd (pKd) with CSNK1D is below 5.00. In the test on CLK3, `Nc1nccc2scc(-c3ccc4c(c3)CCN4C(=O)Cc3cc(F)ccc3F)c12` [GSK2587663] gave a negative-log Kd (pKd) below 5.00. On to `CSc1ccc(NC2=C(c3ccccc3Cl)C(=O)NC2=O)cc1` [SB-342411], for which, in the test on CLK2, the negative-log Kd (pKd) was 6.34. As to `c1ccc(-c2ccc3c(-c4ccnc(Nc5ccc6c(c5)OCCO6)n4)cnn3n2)cc1` [GW818941], the negative-log Kd (pKd) in the test with CSK is below 5.00. Regarding `FC(F)(F)c1cc(Nc2nccc(-c3c(-c4ccc(Cl)cc4)nn4ncccc34)n2)ccc1Cl` [GW829351], the negative-log Kd (pKd) in the test with CSNK1D was 5.66. On to `Fc1cccc(COc2ccc(Nc3ncnc4sc(-c5ccc[nH]5)cc34)cc2Cl)c1` [GW707818], for which, in the test on CLK4, the pKd is below 5.00. `CCc1nc(-c2cccc(C)c2)c(-c2ccnc(NC(=O)c3ccccc3)c2)s1`: the pKd was 5.85 in the test on CSNK1A1, 6.16 in the test on CSNK1D and 6.06 in the test with CSNK1E. As to `Nc1nc(-c2ccccn2)c(-c2ccnc3ccccc23)s1` [GW548057], the pKd was 5.92 in the test with CSNK1A1 and 5.74 in the test with CSNK1D. Turning to `O=C(Nc1ccccc1F)NC1CCN(c2ccnc(Nc3ccc(F)cc3)n2)C1` (centres unmarked) [GSK1379722], the pKd in the test on CSNK1G2 is below 5.00.

Turning to `CSc1nn2c(=O)cc(N3CCOCC3)nc2n1Cc1cccc(Cl)c1Cl` [GSK2347225], the pKd in the test with CLK3 and with CSNK1E was below 5.00 throughout.
